Laboratory results from PubChem BioAssay (NCATS).
Inconclusive results are not listed. A number with no mark means an inactive call. Activity calls are given as the source filed them. Calls follow the shape of the dose curve; as a rule, active = well fitted inhibition curve with a large enough effect; inconclusive = small, poorly fitted or top-dose-only effect; inactive = flat fitted curve, though single readings scatter.

Biological target: Ubiquitin carboxyl-terminal hydrolase 1 (Homo sapiens) (UniProt O94782)
Assay: Inhibitors of USP1/UAF1: Pilot qHTS (AID 504865); also: nearly all actives have a fitted effect of over 35% in size;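 as to activity change, negative = inhibition: rhodamine fluorescence freed from ubiquitin-rhodamine substrate followed over time; top concentration of the series differs between compounds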
Details: purified USP1/UAF1, Ub-rhodamine cleavage fluorescence; series mostly up to 114 µM; activity change, negative = inhibition: at the top concentration
In short: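 Kinetic fluorescence assay: 1nM USP1/UAF1, 15 min compound preincubation, then 150nM Ub-Rho; 480/540 nm.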
% is scaled to controls: 0 for no effect and ±100 for the full control effect; potency is read from the fitted curve at half-maximal effect.

Ubiquitin carboxyl-terminal hydrolase 1 (Homo sapiens), sequence (O94782 whole entry, looked up): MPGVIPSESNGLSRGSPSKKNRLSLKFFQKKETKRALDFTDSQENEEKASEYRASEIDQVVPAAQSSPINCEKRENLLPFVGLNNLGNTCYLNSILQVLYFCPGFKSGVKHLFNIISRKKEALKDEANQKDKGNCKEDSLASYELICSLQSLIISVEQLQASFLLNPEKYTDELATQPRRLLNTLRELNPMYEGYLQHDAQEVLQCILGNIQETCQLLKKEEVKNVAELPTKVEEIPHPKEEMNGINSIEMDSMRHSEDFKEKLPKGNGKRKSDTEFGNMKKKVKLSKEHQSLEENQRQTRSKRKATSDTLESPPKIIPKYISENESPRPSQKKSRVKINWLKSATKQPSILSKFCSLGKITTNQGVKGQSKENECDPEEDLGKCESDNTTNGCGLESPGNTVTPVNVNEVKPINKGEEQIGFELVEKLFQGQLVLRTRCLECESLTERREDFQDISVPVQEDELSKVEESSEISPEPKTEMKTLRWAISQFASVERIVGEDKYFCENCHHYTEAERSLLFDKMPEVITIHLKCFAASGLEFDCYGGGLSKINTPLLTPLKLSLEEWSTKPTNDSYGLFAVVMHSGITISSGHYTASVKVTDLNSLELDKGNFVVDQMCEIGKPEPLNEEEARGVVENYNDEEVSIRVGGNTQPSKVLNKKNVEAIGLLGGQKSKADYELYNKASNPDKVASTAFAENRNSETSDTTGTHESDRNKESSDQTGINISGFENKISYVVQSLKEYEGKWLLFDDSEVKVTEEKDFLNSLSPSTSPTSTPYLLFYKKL

Structure (SMILES)	activity change, negative = inhibition	Potency
Clc1ccc(Cl)cc1	2.03%	
O=[N+]([O-])c1cc(I)c(O)c(I)c1	-12.5%	
CNC(=O)OCC[N+](C)(C)C	-1.36%	
CC(C)(O)C1C2OC(=O)C1C1(O)CC3OC34C(=O)OC2C14C (stereo not given)	-3.79%	
CCC(C)(S(=O)(=O)CC)S(=O)(=O)CC	-13.5%	
CC(=O)OC1CN2CCC1CC2 (stereo not given)	2.7%	
NCC(O)c1cccc(O)c1 (stereo not given)	-9.56%	
CCOc1ccc2c3c1O[C@H]1[C@@H](O)C=C[C@H]4[C@@H](C2)N(C)CC[C@@]341	-8.08%	
O=C1CN(O)C(c2ccccc2)=c2cc(Cl)ccc2=N1	-7.12%	
CC(=O)O[C@H]1CC[C@H]2[C@@H]3CCC4=CC(=O)CCC4=C3C=C[C@]12C	-19.2%	
CN1C2CCC1CC(OC(c1ccccc1)c1ccccc1N)C2 (stereo not given)	-4.45%	
COC1=CC=C2[C@H]3Cc4ccc(OC)c5c4[C@@]2(CCN3C)[C@H]1O5	-13% [at 54.9 µM]	
CN1c2ccccc2C(NCCCCCCC(=O)O)c2ccc(Cl)cc2S1(=O)=O (stereo not given)	-7.33%	
c1csc(C2(N3CCCCC3)CCCCC2)c1	-10.3%	
CNC(=O)Oc1ccccc1C(=O)Nc1ccccc1	-7.71%	
CN1CCCC(=C(c2cccs2)c2cccs2)C1	-4.47%	
Oc1cccc[c]1[Hg][Cl]		44.7 µM (active)
COC([CH2][Hg])CNC(=O)c1ccccc1OCC(=O)O (stereo not given)	-5.23%	
O=C(CCl)c1ccc(Oc2ccc(C(=O)CCl)cc2)cc1		56.2 µM (active)
CN1C2CCC1CC(OC(c1ccccc1)c1ccc(Cl)cc1)C2 (stereo not given)	-12%	

Structure (SMILES)	activity change, negative = inhibition	Potency
O[C@H]1[C@H]2[C@H](O)CCCN2C[C@H]1O	-0.925%	
CC(=O)OO	-3.76%	
CCC(=O)O[C@@](Cc1ccccc1)(c1ccccc1)[C@@H](C)CN(C)C	3.33% [at 54.9 µM]	
C=CCC1(C(C)CCC)C(=O)N=C(S)NC1=O (stereo not given)	-0.652%	
CCCCNCC(O)c1ccc(O)cc1 (stereo not given)	-4.22%	
N#CC1(N2CCCCC2)CCCCC1	-4.63%	
C[N+]1(C)CCCCC1COC(=O)C(O)(c1ccccc1)c1ccccc1 (stereo not given)	-2.24%	
CNC(C)C(O)c1ccc(O)cc1 (stereo not given)	-5.02%	
CCCC(=O)OC(C(Cl)(Cl)Cl)P(=O)(OC)OC (stereo not given)	-0.402%	
O=c1[nH]cc(N(CCCl)CCCl)c(=O)[nH]1	-1.07%	
C#CC(C)(O)CC (stereo not given)	-6.99%	
CCCC(C)C1(CC)C(=O)NC(=O)NC1=O (stereo not given)	-0.514%	
CCCN1CCc2cc(O)cc3c2[C@H]1Cc1ccc(O)c(O)c1-3	-7.69%	
CCC1(CC)C(=O)NC(=O)N(C)C1=O	-0.485%	
c1ccc2sc(SNC3CCCCC3)nc2c1	-8.37%	
C=CCN1CCc2cccc3c2[C@H]1Cc1ccc(O)c(O)c1-3	-7.25%	
CCON=O	-0.412%	
c1cc2c(c(NC3=NCCN3)c1)CCCC2	-6.05%	
FC(F)OC(F)(F)C(F)Cl (stereo not given)	3.21%	
CCC1(c2ccccc2)C(=O)NC(=O)NC1=O	-3.56%	
